# Values without a mark were called inactive. Inconclusive results are not listed. Active and inactive are the calls of the source. Unless noted, the call rests on the fitted dose curve; in most records, active means well fitted curve in either direction with a large enough effect (not every such curve was filed as active); inconclusive means small, poorly fitted or top-dose-only effect, or another doubt; inactive means flat fitted curve, though single readings scatter. Residues, ends and D or L forms follow the SMILES beside them.
# What was measured:
# [1] = molecular target: Lysosomal acid glucosylceramidase (Homo sapiens) (UniProt P04062); test: Glucocerebrosidase-p2 (AID 348; in the data active means potency below about 10 µM; further: potency means the concentration at half of the fitted maximal effect); settings: purified GBA, blue fluorogenic substrate, 40 min
# Summary of the method: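 Compounds titrated from 0.6 nM upwards against 0.2 nM enzyme in pH 5.9 citric acid/KH2PO4, taurocholate, tween-20; blue fluorogenic substrate 80 uM, 40 min room temperature, stopped and read Ex 365/Em 440 for AC50.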
# [2] = AP1 Signaling Pathway (AID 357); settings: ME-180 AP-1-bla reporter, EGF-induced, beta-lactamase ratio, 5 h; at 7.69 µM (top of the series) unless noted;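 further: ME-180 reporter cells stimulated with EGF at its EC50 level; on the % scale 0 is the no-effect control and ±100 the full control effect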
# Summary of the method: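 Read-out was the 460nm/530nm emission ratio (excitation 405nm) after CCF4 loading for 2.5 hours at room temperature. Cells carried an AP-1-driven beta-lactamase reporter, were stimulated with EC50 EGF plus compound for 5 hours, and AC50 values came from titrations.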
# [3] = molecular target: Cytochrome P450 1A2 (Homo sapiens) (UniProt P05177); test: p450-cyp1a2 (AID 410; calls by dose curve; further: potency means the concentration at half of the fitted maximal effect;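 on activity change, negative = inhibition: -100% = full effect of reference inhibitor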); settings: recombinant CYP1A2, luciferin-ME demethylation, luminescence; series mostly up to 11.4 µM
# Summary of the method: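 Luminescent readout of luciferin formed from Luciferin-ME by human CYP1A2; data normalized against complete inhibition by 57 uM furafylline. Enzyme 20nM, substrate 100uM at Km, 100mM KPO4 buffer, 60 min reaction at room temperature.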
# [4] = NFAT Signaling Pathway (AID 444); settings: Jurkat NFAT-bla M1, carbachol, beta-lactamase ratio, 5 h; at 7.69 µM (top of the series) unless noted;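 further: carbachol stimulus at about its EC50 of 1 µM final; on the % scale 0 is the no-effect control and ±100 the full control effect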
# Summary of the method: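 Jurkat cells carrying an NFAT-driven β-lactamase reporter and co-transfected muscarinic M1 receptor were treated with compound plus carbachol (1 uM final, an EC50 level) for 5 h at 37 °C. CCF4 loading followed for 1 h at RT; 460/530 nm ratio gave %activity.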
# [5] = Stat Signaling Pathway (AID 446); settings: ME-180 (cervical carcinoma) SIE beta-lactamase reporter, IL-6 stimulated, 5 h; at 7.69 µM (top of the series) unless noted;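 further: ME-180 cervical cancer cells given 40 pM IL-6 alongside compound; SIE-controlled beta-lactamase reporter measured as 460/530 nm FRET emission ratio; on the % scale 0 is the no-effect control and ±100 the full control effect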
# Summary of the method: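 IL-6/STAT signaling read in ME-180 cells via an SIE beta-lactamase reporter. Stimulus was 40 pM IL-6 (its AC50) for 5 hrs, so both activation and inhibition register.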
# [6] = molecular target: Glucocorticoid receptor (Homo sapiens) (UniProt P04150); test: GR-GFP Redistribution (AID 450;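 active means compounds whose dose series gives a full or clear partial fitted curve of increased nuclear translocation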; further: potency means the concentration at half of the fitted maximal effect); settings: U2OS GR-GFP nuclear translocation, laser cytometry, 2 h
# [7] = molecular target: Glucocorticoid receptor (Homo sapiens) (UniProt P04150); test: GR-EFC Redistribution (AID 451; calls by dose curve; further: potency means the concentration at half of the fitted maximal effect); settings: CHO-K1 GR-EFC translocation, beta-gal luminescence, 2 h
# Summary of the method: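 CHO-K1 cells stably expressing nuclear-localized β-gal enzyme acceptor and GR fused C-terminally to the enzyme donor fragment; ligand-driven nuclear translocation restores β-gal by complementation. Compounds titrated up to 46 uM final, 2 h at 37 °C; luminescence read.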
# [8] = molecular target: Mitogen-activated protein kinase 10 (Mus musculus) (UniProt Q61831); test: JNK3 AlphaScreen Assay (AID 530); settings: JNK3 lysate, c-Jun phosphorylation; series mostly up to 11.4 µM;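 further: kinase came from lysate of stimulated human HepG2 cells; signal reports phosphorylation of biotinylated GST-cJun 1-79 at Ser73 with 10 µM ATP; on the % scale 0 is the no-effect control and ±100 the full control effect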
# Summary of the method: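 Inhibitors reduce antibody binding to phosphorylated biotin-cJun, lowering AlphaScreen luminescence. Lysates from HepG2 cells pre-activated by IL-1beta plus TNF-alpha supplied JNK3; compounds were titrated.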
# [9] = molecular target: 3',5'-cyclic-AMP phosphodiesterase 4B (Homo sapiens) (UniProt Q07343); test: qHTS Assay for Inhibitors of PDE-IV (AID 607; active means well fitted activation curve with a large enough effect in the main read-out, with a control signal flat, not every such curve was filed as active; further: % of control where 0% means no effect); settings: HEK293 ACTOne CNG channel cells, membrane potential fluorescence; series mostly up to 22.9 µM
# Summary of the method: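 Live HEK293 cells with a modified cyclic nucleotide-gated (CNG) channel report intracellular cAMP via membrane-potential dye fluorescence (ex 535/em 590 nm). Endogenous PDE-IV was targeted. Compounds were tested at up to 22.9 uM final; RO 20-1724 100 uM served as control.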
# Chain of Glucocorticoid receptor (Homo sapiens) (P04150 whole entry, looked up, the tested form may be a part): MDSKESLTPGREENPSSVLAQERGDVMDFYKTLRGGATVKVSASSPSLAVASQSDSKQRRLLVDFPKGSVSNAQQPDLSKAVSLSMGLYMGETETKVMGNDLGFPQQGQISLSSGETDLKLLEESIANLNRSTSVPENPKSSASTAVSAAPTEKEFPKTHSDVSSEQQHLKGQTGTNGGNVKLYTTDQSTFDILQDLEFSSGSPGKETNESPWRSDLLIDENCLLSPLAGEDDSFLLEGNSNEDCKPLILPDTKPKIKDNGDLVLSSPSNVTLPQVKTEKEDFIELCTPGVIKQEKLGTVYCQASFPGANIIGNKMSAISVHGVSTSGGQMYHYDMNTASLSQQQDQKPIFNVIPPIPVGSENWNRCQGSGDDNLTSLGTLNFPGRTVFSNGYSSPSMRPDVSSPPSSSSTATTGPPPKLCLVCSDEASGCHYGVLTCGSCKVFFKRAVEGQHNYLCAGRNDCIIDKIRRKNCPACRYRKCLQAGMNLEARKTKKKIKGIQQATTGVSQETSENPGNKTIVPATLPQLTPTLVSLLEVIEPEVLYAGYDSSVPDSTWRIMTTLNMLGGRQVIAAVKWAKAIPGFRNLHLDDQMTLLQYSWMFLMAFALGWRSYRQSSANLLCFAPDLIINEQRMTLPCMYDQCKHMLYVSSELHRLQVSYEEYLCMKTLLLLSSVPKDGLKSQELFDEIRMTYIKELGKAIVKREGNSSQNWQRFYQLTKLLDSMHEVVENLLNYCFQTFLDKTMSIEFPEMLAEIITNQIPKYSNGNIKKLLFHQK
# Chain of 3',5'-cyclic-AMP phosphodiesterase 4B (Homo sapiens) (Q07343 whole entry, looked up): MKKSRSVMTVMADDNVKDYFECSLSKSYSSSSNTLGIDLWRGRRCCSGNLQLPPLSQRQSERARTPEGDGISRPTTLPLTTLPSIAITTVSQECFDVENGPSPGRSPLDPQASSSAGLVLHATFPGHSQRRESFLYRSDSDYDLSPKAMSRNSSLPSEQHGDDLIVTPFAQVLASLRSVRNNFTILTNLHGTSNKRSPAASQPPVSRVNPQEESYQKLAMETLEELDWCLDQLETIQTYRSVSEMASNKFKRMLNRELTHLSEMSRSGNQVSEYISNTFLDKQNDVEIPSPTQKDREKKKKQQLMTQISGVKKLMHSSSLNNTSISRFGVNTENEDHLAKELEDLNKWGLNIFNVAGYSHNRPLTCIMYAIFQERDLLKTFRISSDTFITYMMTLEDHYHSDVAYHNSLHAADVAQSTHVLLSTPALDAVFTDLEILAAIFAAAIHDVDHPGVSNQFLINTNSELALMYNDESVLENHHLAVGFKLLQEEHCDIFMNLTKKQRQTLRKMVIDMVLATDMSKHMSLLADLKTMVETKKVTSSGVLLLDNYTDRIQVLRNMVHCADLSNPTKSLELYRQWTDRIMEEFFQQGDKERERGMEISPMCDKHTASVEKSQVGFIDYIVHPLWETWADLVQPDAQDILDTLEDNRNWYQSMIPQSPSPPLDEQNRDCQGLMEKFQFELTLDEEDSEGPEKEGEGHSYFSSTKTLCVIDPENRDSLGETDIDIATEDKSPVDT
# Chain of Cytochrome P450 1A2 (Homo sapiens) (P05177 whole entry, looked up): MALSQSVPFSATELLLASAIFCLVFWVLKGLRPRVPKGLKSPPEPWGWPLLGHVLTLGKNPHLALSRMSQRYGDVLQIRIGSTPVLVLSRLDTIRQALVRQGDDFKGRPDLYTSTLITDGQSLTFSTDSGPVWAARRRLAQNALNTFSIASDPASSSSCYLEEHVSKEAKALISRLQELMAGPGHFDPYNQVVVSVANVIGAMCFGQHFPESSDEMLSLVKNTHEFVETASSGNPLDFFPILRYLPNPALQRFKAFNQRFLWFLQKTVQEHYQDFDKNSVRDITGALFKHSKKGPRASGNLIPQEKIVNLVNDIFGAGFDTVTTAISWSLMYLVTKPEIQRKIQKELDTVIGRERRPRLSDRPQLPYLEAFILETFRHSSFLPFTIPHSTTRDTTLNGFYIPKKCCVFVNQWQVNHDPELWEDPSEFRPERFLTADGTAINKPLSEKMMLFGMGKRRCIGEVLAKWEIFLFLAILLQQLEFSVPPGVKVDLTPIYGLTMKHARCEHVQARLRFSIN
# Chain of Lysosomal acid glucosylceramidase (Homo sapiens) (P04062 whole entry, looked up): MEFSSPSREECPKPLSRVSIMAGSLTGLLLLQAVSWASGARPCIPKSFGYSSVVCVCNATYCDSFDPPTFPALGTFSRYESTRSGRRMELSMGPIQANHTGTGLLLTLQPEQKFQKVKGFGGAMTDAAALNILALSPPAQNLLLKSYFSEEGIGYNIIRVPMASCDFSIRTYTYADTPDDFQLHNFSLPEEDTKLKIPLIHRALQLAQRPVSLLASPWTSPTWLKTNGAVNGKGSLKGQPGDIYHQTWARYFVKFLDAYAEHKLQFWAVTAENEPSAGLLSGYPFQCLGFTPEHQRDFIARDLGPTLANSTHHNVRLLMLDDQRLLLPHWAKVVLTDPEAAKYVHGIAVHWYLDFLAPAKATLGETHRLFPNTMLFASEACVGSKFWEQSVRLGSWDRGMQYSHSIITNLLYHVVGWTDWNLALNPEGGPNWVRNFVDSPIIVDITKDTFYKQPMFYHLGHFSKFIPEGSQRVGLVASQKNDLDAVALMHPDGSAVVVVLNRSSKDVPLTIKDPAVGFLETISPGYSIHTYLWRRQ
SMILES,Potency [1] [µM],"activity change, negative = inhibition [2] [%]",Potency [3],"activity change, negative = inhibition [4] [%]","activity, negative = inhibition [5] [%]",Potency [6] [µM],Potency [7] [µM],Potency [8],Potency [9],"activity change, negative = inhibition [3]"
CC(=O)[C@H]([C@@H](c1ccccc1)N1CCOCC1)N1CCOCC1,> 11.4,4,inactive,15.1,4.56,> 46,> 9.22,inactive,inactive,
c1ccc([C@H](CCN2CCCC2)c2ccccn2)cc1,> 11.4,-0.626,inactive,-26.3,0.606,> 46,> 9.22,inactive,inactive,
O=S(=O)(O)c1cc(N=[N+]([O-])c2cc(S(=O)(=O)O)c3ccccc3c2)cc2ccccc12,> 11.4,5.38,1.26 µM (active),8.26,-2.62,> 46,> 9.22,inactive,inactive,
Cc1cc(=O)oc2c(OS(C)(=O)=O)c(OS(C)(=O)=O)ccc12,> 11.4,-3.34,0.794 µM (active),5.12,4.16,> 46,> 9.22,inactive,inactive,
CCC[C@H](Sc1nc(N)nc2nc[nH]c12)C(=O)O,> 11.4,-8.03,inactive,-19.8,6.16,> 46,> 9.22,inactive,inactive,
NCC(=O)NC1(C(=O)O)CCCC1 (HELM PEPTIDE1{G.[O=C(O)C1(N[*:1])CCCC1]}$$$$V2.0),> 11.4,4.89,inactive,-2.62,12.2,> 46,> 9.22,inactive,inactive,
O=C(O)C/C(=C\c1ccccc1)C(=O)O,> 11.4,7.15,inactive,-2.46,10.5,> 46,> 9.22,inactive,inactive,
C[N+](C)(N)Cc1csc(-c2ccc(Cl)cc2)n1,> 11.4,8.47,,-11.8,0.559,> 46,> 9.22,inactive,inactive,-4.2% [at 2.29 µM]
Nc1nc(SCC(=O)O)[nH]c(=O)c1N,> 11.4,4.37,inactive,10.6,4.74,> 46,> 9.22,inactive,inactive,
O=C(O)c1c(-c2c3ccc(=O)cc-3oc3cc(O)ccc23)cc2ccccc2c1-c1ccccc1,> 11.4,8.03,,2.16,3.5,> 46,> 9.22,inactive,inactive,-17.6% [at 2.29 µM]
O=C(O)Cc1cccnc1,> 11.4,8.81,inactive,15.8,3.03,> 46,> 9.22,inactive,inactive,
O=C1c2ccccc2C(=O)N1C[C@]1(C(=O)O)NCCS1(=O)=O,> 11.4,-0.765,,7.39,-1.43,> 46,> 9.22,inactive,inactive,-5.5% [at 2.29 µM]
CC(=O)/C(=N\N=C(N)N)c1ccccc1,> 11.4,8.04,,-0.66,7.52,> 46,> 9.22,inactive,inactive,-17.2% [at 2.29 µM]
O=[N+]([O-])c1ccc2c(c1)Cc1cc(N=Cc3ccc4c(c3)OCO4)ccc1-2,> 11.4,-3.82,0.794 µM (active),-8.54,-4.51,> 46,> 9.22,inactive,inactive,
NCCNS(=O)(=O)c1ccc(N)cc1,> 11.4,3.42,inactive,-2.06,3.19,> 46,> 9.22,inactive,inactive,
CC[C@](N)(C(=O)O)C(C)C,> 11.4,6.23,inactive,-9.09,-6.84,> 46,> 9.22,inactive,inactive,
CC(C)(C[C@@]1(C)NC(=O)NC1=O)OCc1ccccc1,> 11.4,-2.92,,-0.038,0.608,> 46,> 9.22,inactive,inactive,-12.1% [at 2.29 µM]
Cc1nc2cccc([N+](=O)[O-])c2n1CCCN(C)C,> 11.4,11.7,inactive,12.7,9.88,> 46,> 9.22,inactive,inactive,
CCOC(=O)c1cnc(N(C)C)nc1SC(=N)N,> 11.4,-8.3,,11.3,-0.214,> 46,> 9.22,inactive,inactive,-22.6% [at 2.29 µM]
C[C@@]1(CCOCc2ccccc2)NC(=O)NC1=O,> 11.4,7.73,inactive,-2.8,8.58,> 46,> 9.22,inactive,inactive,
C1CCN(CC[C@@H]2CCCCN2)CC1,> 11.4,12.5,inactive,8.93,-0.348,> 46,> 9.22,inactive,inactive,
NCCNCC1CCNCC1,> 11.4,2.94,,8.35,3.5,> 46,> 9.22,inactive,inactive,-3.6% [at 2.29 µM]
O=C(O)[C@H]1CC=CC[C@@H]1C(=O)Nc1cccc(O)c1,> 11.4,-4.95,inactive,9.88,1.44,> 46,> 9.22,inactive,inactive,
COc1ccc(CN[C@H](C)C(=O)O)cc1,> 11.4,-9.23,inactive,-12,2.1,> 46,> 9.22,inactive,inactive,
O=C(O)/C=C\C(=O)Nc1ncn[nH]1,> 11.4,8.44,inactive,2.25,2.6,> 46,> 9.22,inactive,inactive,
C(=Nc1cnc2ccccc2c1)c1ccc2ccccc2n1,> 11.4,-2.4,3.98 µM (active),3.2,-6.04,> 46,> 9.22,inactive,inactive,
NC(N)=NC(N)=Nc1ccc(S(=O)(=O)O)cc1,> 11.4,1.18,inactive,0.0165,-0.308,> 46,> 9.22,inactive,inactive,
CO[C@@H](NC(N)=O)C(=O)O,> 11.4,-1,,1.38,8.15,> 46,> 9.22,inactive,inactive,-6.4% [at 2.29 µM]
C[C@H](Br)C(=O)c1ccc2cc(Br)c3ccccc3c2c1,> 11.4,-18.5,0.158 µM (active),26.1,-2.19,> 46,> 9.22,inactive,inactive,

# — PubChem BioAssay (NCATS)
